Data on 33 compounds can be found in PubChem BioAssay (Tox21).

Experiment [1] can be described thus: qHTS assay to identify small molecule antagonists of the glucocorticoid receptor (GR) signaling pathway - cell viability counter screen (AID 720693). Also: nearly all actives have a fitted effect of over 55% in size. A general note: In qHTS, concentration-response curves come from the screen itself.
Experiment [2] can be described thus: qHTS assay for identifying genotoxic compounds that show differential cytotoxicity against isogenic chicken DT40 cell lines with known DNA damage response pathways - wild type cell line (AID 743012). Also: nearly all actives have a fitted effect of over 60% in size. Also: potency is read from the fitted curve at half-maximal effect. In outline: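 Luminescent ATP viability signal (CellTiter-Glo, 30 min RT) recorded after wild type DT40 cells were incubated with compounds for 40 h at 37 C/5% CO2.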

A short description of experiment [3]: qHTS assay for identifying genotoxic compounds that show differential cytotoxicity against isogenic chicken DT40 cell lines with known DNA damage response pathways - Rev3 mutant cell line (AID 743014). Also: nearly all actives have a fitted effect of over 55% in size. Also: potency is read from the fitted curve at half-maximal effect.
Experiment [4] in a line: qHTS assay to identify small molecule antagonists of the androgen receptor (AR) signaling pathway - cell viability counter screen (AID 743033; also: nearly all actives have a fitted effect of over 45% in size).
Experiment [5] in a line: qHTS assay to identify small molecule antagonists of the thyroid receptor (TR) signaling pathway - cell viability counter screen (AID 743064). Also: nearly all actives have a fitted effect of over 50% in size. Also: potency is read from the fitted curve at half-maximal effect. An outline of the steps: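 In rat pituitary GH3.TRE-Luc reporter cells co-exposed to compound and 1 nM T3 for 23.5 h, cytotoxicity was assessed with CellTiter-Fluor in the same wells, read by fluorescence.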
The nature of experiment [6]: qHTS assay for identifying genotoxic compounds that show differential cytotoxicity against isogenic chicken DT40 cell lines with known DNA damage response pathways - Rad54/Ku70 mutant cell line (AID 743015). Also: nearly all actives have a fitted effect of over 60% in size. Also: potency is read from the fitted curve at half-maximal effect.
The target in experiment [7] is Androgen receptor (Homo sapiens) (UniProt P10275). In words: qHTS assay to identify small molecule antagonists of the androgen receptor (AR) signaling pathway (AID 743035; active = well fitted inhibition curve with a large enough effect in the signal ratio in the repeat runs, not every such curve was filed as active; the % refers to the signal ratio; also: potency is read from the fitted curve at half-maximal effect). In outline: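 Quantitative HTS of the Tox21 10K library used HEK293 AR-UAS-bla cells stimulated with R1881 alongside compound for 16 h at 37C, followed by beta-lactamase FRET detection (LiveBLAzer B/G, 2 h, RT).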
Chain of Androgen receptor (Homo sapiens) (P10275 whole entry, looked up): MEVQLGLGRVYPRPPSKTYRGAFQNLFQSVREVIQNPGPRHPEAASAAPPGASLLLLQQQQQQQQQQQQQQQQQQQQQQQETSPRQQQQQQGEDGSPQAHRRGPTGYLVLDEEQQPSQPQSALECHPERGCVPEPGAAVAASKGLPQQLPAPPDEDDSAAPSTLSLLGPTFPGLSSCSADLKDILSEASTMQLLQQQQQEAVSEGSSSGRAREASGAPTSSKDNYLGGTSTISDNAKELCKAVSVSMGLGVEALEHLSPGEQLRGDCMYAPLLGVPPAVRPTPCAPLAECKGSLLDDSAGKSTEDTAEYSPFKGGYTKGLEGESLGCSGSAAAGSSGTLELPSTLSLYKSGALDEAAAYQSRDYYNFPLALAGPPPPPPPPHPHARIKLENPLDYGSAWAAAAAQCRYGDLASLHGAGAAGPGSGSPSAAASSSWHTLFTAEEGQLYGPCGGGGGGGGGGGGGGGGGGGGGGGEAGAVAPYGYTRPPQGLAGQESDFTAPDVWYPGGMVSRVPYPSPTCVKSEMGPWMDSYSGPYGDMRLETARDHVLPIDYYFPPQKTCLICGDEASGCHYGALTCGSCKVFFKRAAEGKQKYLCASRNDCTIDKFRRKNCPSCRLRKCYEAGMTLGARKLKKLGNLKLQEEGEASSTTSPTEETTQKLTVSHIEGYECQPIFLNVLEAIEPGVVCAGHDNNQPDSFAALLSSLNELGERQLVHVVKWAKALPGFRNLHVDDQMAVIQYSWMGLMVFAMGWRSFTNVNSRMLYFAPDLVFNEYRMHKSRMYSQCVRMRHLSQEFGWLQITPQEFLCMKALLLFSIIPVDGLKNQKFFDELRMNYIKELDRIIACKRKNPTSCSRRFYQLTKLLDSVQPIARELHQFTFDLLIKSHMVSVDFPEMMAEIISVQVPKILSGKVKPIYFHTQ

The target is the same in experiment [8]. In words: qHTS assay to identify small molecule agonists of the androgen receptor (AR) signaling pathway using the MDA cell line (AID 743040; also: nearly all actives have a fitted effect of over 20% in size; also: potency is read from the fitted curve at half-maximal effect). An outline of the steps:
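Cell-based luciferase reporter: MDA-kb2, MMTV promoter (AR + GR response elements). 16 h compound exposure at 37C; ONE-Glo, 30 min RT, luminescence.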

The nature of experiment [9]: qHTS assay to identify small molecule antagonists of the androgen receptor (AR) signaling pathway using the MDA cell line - cell viability counter screen (AID 743041; also: nearly all actives have a fitted effect of over 45% in size). An outline of the steps:
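In this qHTS counter assay, fluorescence intensity after CellTiter-Fluor addition indicated viability of MDA-kb2 AR-luc cells given compounds and R1881 for 16 h at 37C.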

Experiment [10] has as its target Androgen receptor (Homo sapiens) (UniProt P10275). In words: qHTS assay to identify small molecule antagonists of the androgen receptor (AR) signaling pathway using the MDA cell line (AID 743042; also: nearly all actives have a fitted effect of over 55% in size). In outline:
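MDA-kb2 cells (human breast carcinoma, stably carrying an MMTV-luciferase reporter responsive to AR and GR) were plated at 3,000 cells/well and preincubated 5 hr at 37C, then given compound plus R1881 agonist for 16 h. ONE-Glo luminescence was read.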

Results filed as inconclusive are left out. Calls of active or inactive are those of the source. Unless noted, calls follow the shape of the dose curve; as a rule, active = well fitted curve in the direction sought with a large enough effect in the repeat runs; inconclusive = weak or mixed curves; inactive = no such curve, though single readings can be large; an effect the other way counts as inactive or inconclusive.

For `CCCSC(=O)N(CCC)CCC`, the Potency result in experiment [1], in experiment [2], in experiment [3], in [4] and in [5] was “inactive” in each case.
As to `COc1ncc(F)c2nc(S(=O)(=O)Nc3c(F)cccc3F)nn12`, the Potency result in experiment [1], in experiment [2], in [6], in [4], in [7] and in experiment [8] was “inactive” throughout. Besides, the Potency result in experiment [9] and in experiment [5] was “inactive” in each case. The call in experiment [10] was inactive.
For the compound `NC1=NC(=O)C(c2ccccc2)O1` (stereo unspecified), the Potency result in [1], in [2], in experiment [6], in [4] and in experiment [9] was “inactive” in each case.
For `CCCCc1ccc(O)cc1`, the Potency result in [1], in experiment [2], in experiment [6], in experiment [4] and in [5] was “inactive” in each case.
As to `CCC(=O)c1ccccc1`, the Potency result in experiment [1], in experiment [2], in experiment [6], in [4], in experiment [7] and in [8] was “inactive” throughout. Further, the Potency entry in [9] and in experiment [5] was “inactive” in each case. Also, in experiment [10], the compound was called inactive.
Regarding `CCC(C)n1c(=O)[nH]c(C)c(Br)c1=O` (stereo unspecified), the Potency entry in [1], in experiment [2], in experiment [6], in experiment [4], in experiment [9] and in [5] was “inactive” in each case.
Regarding `CCN(CC)C(C)C(=O)c1ccccc1` (stereo unspecified), the Potency result in experiment [1], in [2], in experiment [3], in experiment [7], in experiment [8] and in experiment [9] was “inactive” each time. Moreover, the Potency entry in experiment [5] is “inactive”. Also, the compound was classed as inactive in [10].
For `CCOP(=S)(OCC)SCSc1ccc(Cl)cc1`, the Potency result in experiment [1], in experiment [2], in experiment [6], in experiment [4], in experiment [9] and in experiment [5] was “inactive” throughout.
Take `CN1C(=S)CN=C(c2ccccc2)c2cc(Cl)ccc21`: the Potency entry in [1], in [4] and in [5] was “inactive” each time. The Potency in experiment [2] was 23.7 µM (active); in experiment [6] it was 29.8 µM (active).
For `Nc1cnn(-c2ccccc2)c(=O)c1Cl`, the Potency result in [1], in [2], in experiment [6], in [9] and in [5] was “inactive” each time.
Regarding `C#C[C@]1(O)C=C[C@H]2[C@@H]3CCC4=CC(=O)CC[C@@H]4[C@H]3CC[C@@]21CC`, the Potency result in [1], in experiment [4] and in experiment [9] was “inactive” in each case. Also, the Potency is 23.7 µM (active) in experiment [2], 23.7 µM (active) in [6], 0.19 µM (active) in [7] and 0.0133 µM (active) in experiment [8]. For the same compound, in experiment [10], the result was inactive.
Take `OCCBr`: the Potency entry in [1], in [2], in [9] and in experiment [5] was “inactive” throughout. Moreover, the Potency in [3] was 19.4 µM (active).
Turning to `c1cc[c]([Hg][c]2ccccc2)cc1`, the Potency result in experiment [1], in [4], in experiment [8] and in [9] was “inactive” in each case. Moreover, the Potency in experiment [2] is 0.273 µM (active); in experiment [6] it was 0.193 µM (active); in experiment [7], 43.6 µM (active). Also, the call in experiment [10] was inactive.
Regarding `CCOP(=S)(OCC)Oc1cc(-c2ccccc2)on1`, the Potency entry in [1], in experiment [4], in experiment [9] and in experiment [5] was “inactive” in each case. The Potency in experiment [2] and in experiment [6] was 68.6 µM (active) each time.
As to `O=P(O)(Oc1ccccc1)Oc1ccccc1`, the Potency result in experiment [1], in [2], in experiment [6], in [9] and in experiment [5] was “inactive” throughout.
For the compound `ClC(Cl)C(Cl)Cl`, the Potency result in [1], in [2], in [6], in [4], in experiment [9] and in experiment [5] was “inactive” in each case.
As to `CCOC(=O)CP(=O)(OCC)OCC`, the Potency entry in experiment [1], in experiment [2], in experiment [6], in experiment [4], in experiment [9] and in experiment [5] was “inactive” throughout.
On to `O=[N+]([O-])c1ccc2c3c(cccc13)CC2`, for which the Potency entry in [1], in [2], in experiment [9] and in experiment [5] was “inactive” each time. The Potency in experiment [3] was 19.3 µM (active).
As to `Nc1c(Br)cc([N+](=O)[O-])cc1[N+](=O)[O-]`, the Potency entry in experiment [1], in experiment [2] and in [8] was “inactive” each time. Also, in experiment [10], the compound was called inactive. The Potency in experiment [5] was 55.1 µM (active).
On to `OC(c1ccc(F)cc1)(c1cncnc1)c1ccccc1Cl` (stereo unspecified), for which the Potency entry in [1], in experiment [4], in experiment [9] and in [5] was “inactive” in each case. The Potency is 30.6 µM (active) in experiment [3] and 61.1 µM (active) in [6].
As to `ClC(Cl)(Cl)C(Cl)(Cl)Cl`, the Potency entry in [1], in [2], in experiment [4] and in experiment [9] was “inactive” throughout.
With `O=[N+]([O-])c1cccc(O)c1`, the Potency entry in experiment [1], in experiment [2], in experiment [4], in [9] and in experiment [5] was “inactive” throughout.
Regarding `Cc1ncsc1CCCl`, the Potency result in [1], in [2], in [9] and in experiment [5] was “inactive” in each case.
For the compound `O=C(Nc1ccccc1)N(Cc1ccc(Cl)cc1)C1CCCC1`, the Potency result in experiment [1], in [4] and in experiment [9] was “inactive” in each case. Moreover, the Potency in [2] was 3.86 µM (active).
For `CCOP(=S)(OCC)SCSP(=S)(OCC)OCC`, the Potency entry in experiment [1], in experiment [4], in [9] and in experiment [5] was “inactive” each time. Also, in experiment [2], the Potency was 54.5 µM (active).
With `COc1ccc2c(c1OC)CN1CCc3cc4c(cc3C1C2)OCO4` (stereo unspecified), the Potency result in experiment [1], in experiment [4], in experiment [8], in experiment [9] and in experiment [5] was “inactive” throughout. In addition, in experiment [2], the Potency was 11.4 µM (active). In addition, the call in experiment [10] was inactive.
In the case of `CCC1(c2ccccc2)C(=O)NC(=O)NC1=O`, the Potency result in experiment [1], in experiment [3], in experiment [6], in [4], in experiment [9] and in experiment [5] was “inactive” throughout.
As to `CCCCC(=O)Cl`, the Potency entry in experiment [1], in experiment [2], in experiment [4] and in experiment [9] was “inactive” throughout.
Take `CCCCN(CCCCO)N=O`: the Potency entry in experiment [1], in experiment [3], in experiment [6], in experiment [4], in experiment [9] and in experiment [5] was “inactive” each time.
Turning to `Cc1cc(C)nc(Nc2ccccc2)n1`, the Potency result in experiment [1], in experiment [2], in [4] and in [9] was “inactive” throughout.
`CCCCCCI`: the Potency result in experiment [1], in [3], in experiment [6], in experiment [4], in [7] and in experiment [8] was “inactive” each time. Moreover, the Potency entry in experiment [9] and in experiment [5] was “inactive” in each case. Further, the call in experiment [10] was inactive.
For the compound `COC(=O)C(c1ccccc1)C1CCCCN1` (stereo unspecified), the Potency result in experiment [1], in [3], in experiment [6], in experiment [4], in experiment [7] and in [8] was “inactive” throughout. Besides, the Potency result in [9] and in experiment [5] was “inactive” throughout. Besides, the outcome in [10] was inactive.
Consider `ClCC(Cl)Cl`, for which the Potency result in experiment [1], in [3], in [6], in experiment [4], in experiment [9] and in experiment [5] was “inactive” in each case.
